# According to PubChem BioAssay AID743461 (Broad Institute, 2014):
# This is one part of the list. Unmarked numbers belong to inactive results.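 How the source made its calls: active means fitted dose curve reaching 40% activity at or below the highest valid dose tested; inconclusive means flat fit between 30% and 70%, or an unusable fit; inactive means the rest.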
# Experiment: COX5a mRNA reduction in C2C12 myotubes – cell-based, RT-qPCR, cherry-picked samples, dose response (AID 743461)
# Conditions: C2C12 myotubes PGC-1a adenovirus, at 0.0285 µM
structure (smiles),measurement,value
N#Cc1ccc(-c2ccc(C3[C@@H]4CN(S(=O)(=O)c5ccc(F)cc5)C[C@H]3N4)cc2)cc1 (stereo partly specified),maximal activity,-35.2%
